PMC10726135, “HNF4α isoforms regulate the circadian balance between carbohydrate and lipid metabolism in the liver”
Over roughly 18,000 sequences, “log2 normalized intensity” has its median near 0.36; the highest 2% begin near 7.3. This is one part of a sample in which the highest values are shown more often than they occur.

Target: T1, HNF4alpha8 (COS-7 nuclear extract) (Homo sapiens, UniProt P41235-5 1-452)
T1 sequence: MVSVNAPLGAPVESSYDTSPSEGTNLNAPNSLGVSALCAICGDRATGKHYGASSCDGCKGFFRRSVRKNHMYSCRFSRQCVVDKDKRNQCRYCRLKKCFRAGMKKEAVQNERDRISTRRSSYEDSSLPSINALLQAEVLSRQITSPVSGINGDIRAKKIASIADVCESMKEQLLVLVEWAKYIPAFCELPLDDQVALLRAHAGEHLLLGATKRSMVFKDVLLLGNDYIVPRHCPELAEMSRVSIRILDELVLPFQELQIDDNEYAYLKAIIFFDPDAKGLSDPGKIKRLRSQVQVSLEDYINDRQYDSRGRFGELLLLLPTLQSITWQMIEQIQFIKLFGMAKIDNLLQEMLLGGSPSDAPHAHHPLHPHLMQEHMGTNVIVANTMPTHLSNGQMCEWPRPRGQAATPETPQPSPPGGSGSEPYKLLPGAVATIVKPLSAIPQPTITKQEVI
Assay: protein-binding microarray; COS-7 nuclear extract on double-stranded Agilent 4x180k PBM; binding buffer, salt, pH and temperature not given in the material; high values mean tight binding
Conditions: chain copies: 2; label: 3' end of strand 1 on the slide; dsDNA, one strand shown
How it was run: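 Nuclear extracts came from COS-7 cells transiently transfected by CaPO4 with a human HNF4α isoform expression vector. They were applied to a custom Agilent SurePrint G3 4x180k array of ~60-nt oligonucleotides, made double-stranded, with ~44,000 test sequences spotted in quadruplicate. Bound HNF4α was imaged at 2-µm resolution on an Agilent G2565CA scanner. Binding signal was taken as background-corrected, normalized gProcessedSignal from Agilent software.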

Question: With “CCTTGACCCTTCCTCCCATTTGCTGCTCTAGCCTAGGGAGATTAGAGTATCGGTCGA” as the sequence, how does the binding signal read?
Answer: 1.81 log2 normalized intensity

Question: How did the binding signal turn out when “CTATAGTTATCTCTGCTGATAGCATAAAGCGCCTAGGGAGATTAGAGTATCGGTCGA” was run?
Answer: 0.212 log2 normalized intensity

Question: “GATGTTTAGCTATCAGTGTTGACCTCTGGAGCCTAGGGAGATTAGAGTATCGGTCGA” was tested. Which binding signal did it give?
Answer: 6.06 log2 normalized intensity

Question: For “GCAGTTCCTGATCTTTGACCTGGAGCATGAGCCTAGGGAGATTAGAGTATCGGTCGA”, which binding signal is on record?
Answer: 5.34 log2 normalized intensity

Question: How did the binding signal turn out when “TGTGGGTTCAAATCCATTCAGCAGCGTGTAGCCTAGGGAGATTAGAGTATCGGTCGA” was run?
Answer: -0.128 log2 normalized intensity

Question: For “ACAGCGTTTTCCCATTCATGACATTGATTTGCCTAGGGAGATTAGAGTATCGGTCGA”, which binding signal is on record?
Answer: 1.47 log2 normalized intensity

Question: How did the binding signal turn out when “CTTCGCTGGAATGTCACAGGGATTACGATCGCCTAGGGAGATTAGAGTATCGGTCGA” was run?
Answer: 0.569 log2 normalized intensity

Question: Which binding signal does the source give for “TGACTACCAGGTTCTGTACTTTGGAACCTGGCCTAGGGAGATTAGAGTATCGGTCGA” here?
Answer: 7.01 log2 normalized intensity

Question: How did the binding signal turn out when “GGTCTGTTTGTGAAACAGTGGGCAATATGAGCCTAGGGAGATTAGAGTATCGGTCGA” was run?
Answer: 1.18 log2 normalized intensity

Question: For “TGCAGTGTCCATGGTGACCATGTGATGTGAGCCTAGGGAGATTAGAGTATCGGTCGA”, which binding signal is on record?
Answer: 1.26 log2 normalized intensity

Question: For “GGAACCCCACCCCCACGCCCCCCAGCGGAAGCCTAGGGAGATTAGAGTATCGGTCGA”, which binding signal is on record?
Answer: 7.38 log2 normalized intensity

Question: With “CCTGCCTCTCCTCTGAGCTTCATCCTGACCGCCTAGGGAGATTAGAGTATCGGTCGA” as the sequence, how does the binding signal read?
Answer: 1.7 log2 normalized intensity

Question: With “CCCCCGCAACTATTTATGAGTCTTGGGAATGCCTAGGGAGATTAGAGTATCGGTCGA” as the sequence, how does the binding signal read?
Answer: 0.709 log2 normalized intensity

Question: Which binding signal does the source give for “ACTCATTTCACATTGGTGCCCTTTGCCTTTGCCTAGGGAGATTAGAGTATCGGTCGA” here?
Answer: 4.99 log2 normalized intensity

Question: “CTGACCTTTGCCCCCAGCCTCTCACAGTAGGCCTAGGGAGATTAGAGTATCGGTCGA” was tested. Which binding signal did it give?
Answer: 7.53 log2 normalized intensity

Question: With “AGTCTGGAGGGGTGCGAAGGTCGAGGCCAGGCCTAGGGAGATTAGAGTATCGGTCGA” as the sequence, how does the binding signal read?
Answer: 3.39 log2 normalized intensity

Question: “AATTGACCTTTGATCACTCATGGGCAAGATGCCTAGGGAGATTAGAGTATCGGTCGA” was tested. Which binding signal did it give?
Answer: 6.41 log2 normalized intensity

Question: How did the binding signal turn out when “CCCCACCCGCGGTCCGTCCCTCCTGGTCGAGCCTAGGGAGATTAGAGTATCGGTCGA” was run?
Answer: 3.57 log2 normalized intensity

Question: With “AACCCGCCCCCTCCCCCTGCCGGCGGCGCAGCCTAGGGAGATTAGAGTATCGGTCGA” as the sequence, how does the binding signal read?
Answer: 6.05 log2 normalized intensity

Question: “GCTCTCCGTGGACTTTGCCCCCTACAGTTTGCCTAGGGAGATTAGAGTATCGGTCGA” was tested. Which binding signal did it give?
Answer: 10.5 log2 normalized intensity

Question: For “CATGACCTTTGGACTGTGACCCCACCTCTCGCCTAGGGAGATTAGAGTATCGGTCGA”, which binding signal is on record?
Answer: 7.69 log2 normalized intensity

Question: “GGGGCAGAGTGAGCAGCACTTTTGGAGTTTGCCTAGGGAGATTAGAGTATCGGTCGA” was tested. Which binding signal did it give?
Answer: 2.17 log2 normalized intensity

Question: For “TCACAGTGTGGGGCAAATCTGAGGTCAAAGGCCTAGGGAGATTAGAGTATCGGTCGA”, which binding signal is on record?
Answer: 2.51 log2 normalized intensity

Question: For “AAAGTTCAGTTGCAAAGAACAGAATCCAGTGCCTAGGGAGATTAGAGTATCGGTCGA”, which binding signal is on record?
Answer: -0.777 log2 normalized intensity

Question: How did the binding signal turn out when “CACAAACATACAACCATCAAAGGTCACTTTGCCTAGGGAGATTAGAGTATCGGTCGA” was run?
Answer: 4.93 log2 normalized intensity

Question: For “GCCTGCCCTTCGCTCCCCGACCTCCTGCTGGCCTAGGGAGATTAGAGTATCGGTCGA”, which binding signal is on record?
Answer: 2.62 log2 normalized intensity

Question: For “TATACATTTTCCCACTTGTATGTCCAAGGGGCCTAGGGAGATTAGAGTATCGGTCGA”, which binding signal is on record?
Answer: 1.25 log2 normalized intensity

Question: “GCAGAGCAGTTTAGAGAAAGGGTCAAAGGTGCCTAGGGAGATTAGAGTATCGGTCGA” was tested. Which binding signal did it give?
Answer: 6.23 log2 normalized intensity

Question: “GTGTCATTGTTATTTACGGTGGGCACCTCAGCCTAGGGAGATTAGAGTATCGGTCGA” was tested. Which binding signal did it give?
Answer: 0.235 log2 normalized intensity

Question: “AAATCTGCCCAACCTTTGCCCCTGGAGGGAGCCTAGGGAGATTAGAGTATCGGTCGA” was tested. Which binding signal did it give?
Answer: 4.18 log2 normalized intensity

Question: With “ACAGGTGCTCTTTATCAGCACCAAGAACAAGCCTAGGGAGATTAGAGTATCGGTCGA” as the sequence, how does the binding signal read?
Answer: -0.837 log2 normalized intensity

Question: Which binding signal does the source give for “AGAATGGAGAAAACAACATTCCTTGTGTTTGCCTAGGGAGATTAGAGTATCGGTCGA” here?
Answer: 0.48 log2 normalized intensity

Question: “TATCTTCTTTCAGTGTTGACCTTTGAACATGCCTAGGGAGATTAGAGTATCGGTCGA” was tested. Which binding signal did it give?
Answer: 9.23 log2 normalized intensity

Question: Which binding signal does the source give for “GGGCCATGACCTTTACCCCCATTTGGTAATGCCTAGGGAGATTAGAGTATCGGTCGA” here?
Answer: 7.13 log2 normalized intensity

Question: For “TCACAACCTCCCTTTGAAGGAGCCACTGGTGCCTAGGGAGATTAGAGTATCGGTCGA”, which binding signal is on record?
Answer: -0.869 log2 normalized intensity

Question: With “CACAGCTGGACTTTGGCTGCAAAATTTGAAGCCTAGGGAGATTAGAGTATCGGTCGA” as the sequence, how does the binding signal read?
Answer: 3.88 log2 normalized intensity

Question: With “CCACCTGGAATGTGCTCCCGACTGCTCCACGCCTAGGGAGATTAGAGTATCGGTCGA” as the sequence, how does the binding signal read?
Answer: 0.00529 log2 normalized intensity

Question: For “AATACTCTGAGTAAACACAGACTTTGGAATGCCTAGGGAGATTAGAGTATCGGTCGA”, which binding signal is on record?
Answer: 4.55 log2 normalized intensity

Question: “GATAAGCGTATTTCAACCTTTGATCTATAAGCCTAGGGAGATTAGAGTATCGGTCGA” was tested. Which binding signal did it give?
Answer: 6.82 log2 normalized intensity

Question: For “AAAATACCTGGAAGTATTTATTGAGCACACGCCTAGGGAGATTAGAGTATCGGTCGA”, which binding signal is on record?
Answer: -0.121 log2 normalized intensity

Question: Which binding signal does the source give for “TGGGTTCAAAGGTCAGAAAAAGCTGACGCCGCCTAGGGAGATTAGAGTATCGGTCGA” here?
Answer: 7.25 log2 normalized intensity

Question: How did the binding signal turn out when “CTTGTGTAATAACGAGACCTTAGCCCTGAAGCCTAGGGAGATTAGAGTATCGGTCGA” was run?
Answer: -0.451 log2 normalized intensity

Question: For “CTATTCTCTAAACTCTGGGCTCTATTTGGAGCCTAGGGAGATTAGAGTATCGGTCGA”, which binding signal is on record?
Answer: 0.51 log2 normalized intensity
